Data: PubChem BioAssay AID686979 (National Center for Advancing Translational Sciences (NCATS), 2013)
Hit rate of the full screen: of about 420,000 compounds, about 50,000 (12%) were called active. Not shown: some 26% with an inconclusive outcome. Many of the other results were omitted from the sample, so actives are more common in it than they were. Values without a mark were called inactive. The call rests on the fitted dose curve; in most records, active means well fitted inhibition curve with a large enough effect; inconclusive means small, poorly fitted or top-dose-only effect; inactive means flat fitted curve, though single readings scatter.

Assay: qHTS for Inhibitors of human tyrosyl-DNA phosphodiesterase 1 (TDP1): qHTS in cells in presence of CPT; further: nearly all actives have a fitted effect of over 55% in size
Conditions: chicken DT40 Tdp1-/-;hTDP1 cells + 20 nM CPT, ATP luminescence, 48 h; series mostly up to 46.2 µM; activity change, negative = growth inhibition: at the top concentration
In short: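 Cell growth measured by CellTiter-Glo luminescence after a minimum 48 h, 37 C compound exposure with 20 nM CPT in Tdp1-knockout DT40 cells stably expressing hTDP1, seeded 400/well; qHTS titration format.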
On the % scale 0 is the no-effect control and ±100 the full control effect; potency means the concentration at half of the fitted maximal effect.

SMILES | activity change, negative = growth inhibition | Potency
CCc1ccc(CNC(=O)C2CCCN(c3nc4ccccc4o3)C2)cc1 (centres undefined) | -19.6% | –
CCN(CC)c1ccc(C(=O)N/N=C/c2ccc(N3CCOCC3)cc2)cc1 | 1.61% | –
CCCn1nc(NC(=O)C(C)C)c2cc3cc(OC)ccc3nc21 | – | 29.1 µM (active)
COc1cc(OC)cc(-c2c(-c3cccs3)c3cc(-c4ccc(OC)nc4)ccc3n2C)c1 | – | 20.6 µM (active)
CN1CCN(c2ccc(NC(=O)c3ccccc3)cc2)CC1 | 0.495% | –
C=CCn1c(CCNC(=O)c2cccs2)n[nH]c1=S | -7.48% | –
S=C(Nc1cccc(Cl)c1)Nc1ccc2c(c1)OCCO2 | -30.1% | –
CCN(C(=O)COC(=O)CCOc1cccc(C)c1)c1c(N)n(Cc2ccccc2)c(=O)[nH]c1=O | – | 16.4 µM (active)
CC(=O)Nc1ccc(NC(=S)NC(=O)/C=C/c2ccccc2)cc1 | 21.7% | –
CCCNC(=O)c1ccc(N2CCC3(CC2)CC(c2ccc(Cl)cc2)=NO3)c([N+](=O)[O-])c1 | – | 23.1 µM (active)
COC1=NC2=NCCN2C(OC)=N1 | -6.99% | –
Cc1cc(C)n2nc(SCC(N)=O)nc2n1 | 1.04% | –
CCOc1ccc(S(=O)(=O)NCCSc2ccccc2)cc1 | -6.71% | –
CCCc1nc(SCC(=O)Nc2ccccc2OC)c2c(=O)n(C)c(=O)n(C)c2n1 | – | 14.6 µM (active)
Cc1ccc(C)c(NC(=O)C(c2ccccc2)N2CCN(CC(=O)NC3CC3)CC2)c1 (centres undefined) | -36.9% | –
Cc1cc(C(F)(F)F)nn1-c1nc(-c2ccco2)cc(C(F)(F)F)n1 | -1.24% | –
CCCN(CCC)C(=O)C(Cc1ccccc1)NS(=O)(=O)c1ccc2c(c1)c(=O)n(C)c(=O)n2C (centres undefined) | -14% | –
CCCCOc1ccc(NC(=O)[C@@H]2CCCN2C(=O)C2CCN(S(=O)(=O)c3ccc(C)cc3)CC2)cc1 | 13.9% | –
CC1CCCCC1NC(=O)c1cn(C)c2ccc(S(=O)(=O)N3CCOCC3)cc2c1=O (centres undefined) | -3.99% | –
CC(=O)N1CCCc2cc(S(=O)(=O)N3CCCC(C(=O)NCc4ccc(Cl)cc4)C3)ccc21 (centres undefined) | – | 18.4 µM (active)
Cc1ccc(O)c(NC(=O)c2cc(-c3ccco3)on2)c1 | 6.69% | –
CCOc1ccc(N(CC(=O)Nc2ccccc2F)S(=O)(=O)c2c(C)[nH]c(=O)[nH]c2=O)cc1 | -10% | –
CC(=O)N(C)c1ccc(NC(=O)Nc2cccc3ccccc23)cc1 | 1.68% | –
Cc1cccc(Cn2c(=O)n(CCC(=O)NCCc3ccc(Cl)cc3)c(=O)c3sccc32)c1 | -3.17% | –
O=C(c1cc(-c2ccc(Cl)s2)nc2ccccc12)N1CCOCC1 | -5.37% | –

SMILES | activity change, negative = growth inhibition | Potency
CCOC(=O)N1CCN(CCC(=O)Nc2ccccc2)CC1 | -6.11% | –
COc1ccc(C(=O)CSc2nnc(-c3ccco3)o2)cc1 | -1.34% | –
Cc1ccc(C(O)P(=O)(OC(C)C)c2ccc(N(C)C)cc2)cc1 (centres undefined) | 11.2% | –
COc1ccc(CNC(=O)c2ccc3oc(C(C)C)nc3c2)cc1 | -27% | –
Cc1cc(C)nc(NS(=O)(=O)c2ccc(N3C(=O)C4CCCCC4C3=O)cc2)n1 (centres undefined) | 3.01% | –
Cc1ccc(NC(=O)C2CCCN2C(=O)OCc2ccccc2)cc1C (centres undefined) | -29.9% | –
CCCS(=O)(=O)N1CCC(n2c(C(F)(F)F)nc3cccnc32)CC1 | – | 3.66 µM (active)
Cc1ccc(NC(=S)NCCN2CCOCC2)cc1 | 9.2% | –
O=C(CSc1nnc(-c2ccncc2)o1)Nc1cccc(Cl)c1 | 0.739% | –
COc1ccc(N2CCN(C(=O)CNS(=O)(=O)c3ccc(C)c(C)c3)CC2)cc1 | -0.48% | –
COc1ccc(-c2[nH]ncc2CN(C)Cc2c(C)n[nH]c2C)c(OC)c1 | 2.49% | –
CSCCC(NC(=O)c1ccc(Cl)cc1Cl)C(=O)NNC(=O)c1csc(N2CCOCC2)n1 (centres undefined) | 4.89% | –
Fc1cccc(Cc2noc(CN3CCN(c4cnccn4)CC3)n2)c1 | 1.52% | –
CCCOC(=O)c1[nH]c2c(c1C)C(=O)CC(c1cc(OC)c(OC)c(OC)c1)C2 (centres undefined) | – | 9.2 µM (active)
S=C(Nc1ccc(Cl)cc1Cl)N1CCCC1 | 1.1% | –
CC(C)Oc1ccc(Oc2ccc(C(F)(F)F)cn2)cc1 | -7.36% | –
COc1cc(-c2n[nH]c(=S)n2Cc2ccccc2)cc(OC)c1OC | 0.202% | –
CCc1c(C)nc(N)n2c(SCC(=O)NC3CCCCC3)nnc12 | -9.06% | –
O=C(O)CSCC(=O)Nc1cccc(C(F)(F)F)c1 | 2.36% | –
COc1cc(CC(=O)Nc2nc(-c3ccc(F)c(F)c3)cs2)cc(OC)c1OC | – | 7.31 µM (active)
CCOc1ccccc1NC(=O)CSc1ncc(S(=O)(=O)c2ccc(C(C)(C)C)cc2)c(=O)[nH]1 | 6.92% | –
Cc1ccc(F)c(S(=O)(=O)NC(=O)C2(C)CCN2C(=O)CCc2cccs2)c1 (centres undefined) | -16.3% | –
CC(C)(C)S(=O)(=O)N1Cc2cc(CO)cc(CCO)c2[C@H]1CCO | -2.54% | –
CC(C)c1nc(SCC(=O)Nc2cccc(C(=O)O)c2)c2c3c(sc2n1)CCCC3 | -9.85% | –
CCOc1ccc(C2=CC(c3ccccc3)n3ncnc3N2)cc1 (centres undefined) | -29.3% | –

SMILES | activity change, negative = growth inhibition | Potency
COc1cccc(CNC(=O)Cn2c(=O)c3cccn3c3ccc(F)cc32)c1OC | -10.8% | –
COC(=O)c1ccc(CN2C(=O)NC(c3ccccc3)(c3ccccc3)C2=O)o1 | -4.55% | –
CCOC(=O)C1CCN(c2ccc(C(=O)O)cc2[N+](=O)[O-])CC1 | 6.98% | –
CCOc1ccc(NC(=O)Cn2cc(C(=O)c3ccc(C)cc3)c(=O)c3cc4c(cc32)OCCO4)cc1 | -10.7% | –
O=c1oc(-c2ccco2)nc2sc3c(c12)CCCCC3 | -6.64% | –
CCCCN1CC(c2nc3ccccc3n2CCCCOc2ccc(C)cc2C)CC1=O (centres undefined) | – | 7.31 µM (active)
CCN1CCN(C(C(=O)NC2CCCC2)c2cc3c(cc2[N+](=O)[O-])OCO3)CC1 (centres undefined) | -1.98% | –
COc1ccccc1NC(=O)N1CCCC1C(=O)NCc1cccs1 (centres undefined) | 5.59% | –
CCOC(=O)c1c(NC(=O)CCC(=O)NCc2ccco2)sc2c1CCCC2 | -15.2% | –
Cc1nc2cc(NC(=O)[C@@H]3C[C@@H](Sc4ccccn4)CN3Cc3ccccc3C)ccc2s1 | 6.85% | –
CN(C)N1C(N)=C(C#N)C(c2ccc(Br)cc2)C2=C1CCCC2=O (centres undefined) | 5.39% | –
Cc1cc(C)cc(NC(=O)CSc2ccccc2)c1 | -19.7% | –
Cc1ccnc2nc(C(=O)Nc3nnc(-c4ccccc4)o3)nn12 | -3.33% | –
O=C(/C=C/c1ccc(Cl)cc1)N1CCN(c2ccccc2[N+](=O)[O-])CC1 | -6.66% | –
CC1(C(=O)NS(=O)(=O)c2ccc(C#N)cc2)CCN1C(=O)CC1CCCC1 (centres undefined) | -5.1% | –
CC1(C)CC(=O)C=C(N2CCOCC2)C1 | 13.7% | –
COc1ccc(NC(=O)c2ccc3oc(=O)c(S(=O)(=O)c4ccc(F)cc4)cc3c2)c(OC)c1 | 0.795% | –
COC(=O)[C@]1(C)N[C@H](CN(C)C(=O)c2ccc(C(C)(C)C)cc2)[C@@H]2C(=O)N(C)C(=O)[C@@H]21 | -7.64% | –
O=C(NCCCO)C(=O)Nc1c2c(nn1-c1ccc(F)cc1)CSC2 | -6.22% | –
O=C(COc1ccc2c3c(c(=O)oc2c1)CCCC3)NCC(O)c1ccccc1 (centres undefined) | – | 20.6 µM (active)
CCCc1nnc(NC(=O)CCC(=O)NC2CC2)s1 | 16.2% | –
c1cncc(-c2nnc3n2C2(CCCCC2)Cc2ccccc2-3)c1 | -13.9% | –
CC(C)Oc1ccc(S(=O)(=O)N2CCOCC2)cc1NC(=O)C1CCCC1 | -10% | –
COc1nc(NC2CCCCC2)nc(N2CCCCCC2)n1 | – | 22.4 µM (active)
O=C1/C(=C\c2ccc([N+](=O)[O-])cc2)CS(=O)(=O)C/C1=C/c1ccc([N+](=O)[O-])cc1 | – | 0.0259 µM (active)

SMILES | activity change, negative = growth inhibition | Potency
Cc1nc(-c2ccccc2)sc1C(=O)/C=C/N(C)C | – | 23.1 µM (active)
CCn1c(N)c(Br)c(=O)[nH]c1=O | -19.5% | –
Cc1cnc(CN(C)C(=O)CC2C(=O)NCCN2Cc2cccc(F)c2F)[nH]1 (centres undefined) | 2.68% | –
CCCCC/C=C\CC1OC1CCCCCCCC(=O)O (centres undefined) | 0.0245% [at 0.628 µM] | –
CCn1c(C)c(C)c2cc(C(=O)N3CCN(c4cccc(C)c4C)CC3)ccc21 | – | 20.6 µM (active)
CC(=O)Nc1ccc(NC(=O)CSCc2cnn(-c3ccccc3)c2-n2cccc2)cc1 | -0.201% | –
CSc1ccc(CN(C)CC(=O)NCc2ccc(F)cc2)cc1 | -1.99% | –
COCCn1nnnc1C(c1cc2ccc(OC)cc2[nH]c1=O)N1CCc2ccccc2C1 (centres undefined) | -27.8% | –
CCC(C)N(C(=O)CSc1nnnn1-c1ccccc1OC)C1CCS(=O)(=O)C1 (centres undefined) | -22.6% | –
CN1C/C(=C/c2cccs2)C(=O)/C(=C\c2cccs2)C1 | -26.2% | –
CN(Cc1ccccc1)C(=O)c1cn(C)c2ccc(S(=O)(=O)N3CCCCC3)cc2c1=O | -0.632% | –
O=C(Nc1ccccc1C(=O)NCC1CCCO1)c1ccccc1F (centres undefined) | 6.83% | –
O=C(c1[nH]ncc1-c1ccc(Cl)cc1)C1CO1 (centres undefined) | – | 1.03 µM (active)
COc1ccccc1S(=O)(=O)NCc1ccc(C(=O)N(C)Cc2ccc(F)cc2)cc1 | – | 20.6 µM (active)
Cc1ccc(NC(=O)Cn2c(=O)n(-c3ccccc3)c(=O)c3c4c(sc32)CCCC4)cc1 | – | 14.6 µM (active)
CC(C)CC(N=C1NC(C)(C)Cc2ccccc21)C(=O)O (centres undefined) | -1.87% | –
COc1ccc(C(=O)COC(=O)CNC(=O)c2cccs2)cc1Br | 6.66% | –
FC(F)(F)Oc1ccccc1C(c1nnnn1C1CCCCC1)N1CCN(C/C=C/c2ccccc2)CC1 (centres undefined) | – | 18.4 µM (active)
CC1CCCCC1NC(=O)c1cc(=O)[nH]c2ccccc12 (centres undefined) | -10.8% | –
O=C(CCSc1ccccc1)N1CCN(c2ccccc2F)CC1 | -4.21% | –
CCCc1[nH]nc2c1C(C1CC=CCC1)C(C#N)=C(N)O2 (centres undefined) | – | 16.4 µM (active)
COc1ccccc1C(=O)Nc1ccnn1C1CCN(Cc2cnn(C)c2)CC1 | 6.7% | –
O=C(COc1ccc2oc3c(c2c1)CCCC3)Nc1ccccn1 | -1.19% | –
CC(=O)OCCOCn1cnn2c(=O)c(Br)c(C)nc12 | 1.1% | –
